In the library only some 1.8% were active in any assay of this set; here they are far more common.
Y pestis TopoI: inhibitors of Yersinia pestis topoisomerase I; Y. pestis Topo-I cleavage product accumulation, plate reader; activity, % at 10 µM; 0.064% of 360,000 active; AID 504884; in the data active = activity above about 50%, passing the limit was not always enough
Vc quorum ag: inducers of Vibrio cholerae quorum light production without autoinducers; V. cholerae BH1578 lux reporter, luminescence, 6 h; activation, % at 18.7 µM; 0.16% of 350,000 active; in the data active = activation mostly above about 9.7%, no sharp cut-off
VHR inh abs: inhibitors of human VHR1 phosphatase (DUSP3); P51452; recombinant VHR phosphatase, pNPP absorbance; inhibition, % at 13.3 µM; 0.52% of 290,000 active; in the data active = inhibition above about 50%
Target sequence (P51452 whole entry, looked up): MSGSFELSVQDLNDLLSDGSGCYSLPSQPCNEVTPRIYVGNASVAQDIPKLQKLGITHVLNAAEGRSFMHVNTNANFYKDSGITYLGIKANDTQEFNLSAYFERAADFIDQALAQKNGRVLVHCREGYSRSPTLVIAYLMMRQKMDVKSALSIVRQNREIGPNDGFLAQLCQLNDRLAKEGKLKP
PrPC TRFRET: inhibitors of human cell surface prion protein PrPC; P04156; TR-FRET read-out; inhibition, % at 13.8 µM; 0.43% of 370,000 active; in the data active = inhibition above about 24%; also: 0% = median of the test wells and 100% = reference compound wells
CCHF vOTU inh-1: CCHFV vOTU protease inhibition. Pep-AMC fluorescence. inhibition, % at 11.5 µM. 0.55% of 370,000 active. AID 651958; also: 0% = vehicle wells with enzyme and 100% = no enzyme wells
MazF activator: activators of E. coli MazEF toxin-antitoxin RNase. P0AE70. FAM/BHQ RNA-DNA oligo cleavage fluorescence, 5 h. activation, % at 20 µM. 0.32% of 350,000 active; in the data active = activation above about 50%
Target sequence (P0AE70 whole entry, looked up): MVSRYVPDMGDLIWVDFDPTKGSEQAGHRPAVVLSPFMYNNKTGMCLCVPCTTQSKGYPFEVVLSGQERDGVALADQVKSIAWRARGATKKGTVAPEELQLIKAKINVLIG
CCHF vOTU inh-2: CCHFV vOTU protease inhibition, confirmation | shares compounds with CCHF vOTU inh-1 | Recombinant CCHFV vOTU, Pep-AMC fluorescence | 17% of 1,900 active | inhibition, % at 11.5 µM
The depositor's hits bear a star; i = inactive; . = no result shown. Rule as the data show it, unless noted: active = inhibition above about 30%; inactive = the rest.

SMILES	Y pestis TopoI	Vc quorum ag	VHR inh abs	PrPC TRFRET	CCHF vOTU inh-1	MazF activator	CCHF vOTU inh-2
Cc1ccc(NC(=O)Cc2ccc(OC(F)F)cc2)c(S(=O)(=O)N2CCOCC2)c1	.	.	.	-1	4	.	.
CCOC(=O)C1CCCCN1Cc1ccc(-c2ccccc2)cc1 (centres undefined)	12	0	35	5	1	0	.
O=C(O)c1ccc(NC2=C/C(=N/S(=O)(=O)c3ccccc3)c3ccccc3C2=O)cc1	-5	i	37	-35	108*	7	113*
N#CCCN(C(=O)COC(=O)CCc1c[nH]c2ccccc12)c1ccccc1	17	5	.	3	36*	2	-10
O=C(Cc1ccccc1)Nc1ccc(NC(=O)c2ccccc2)nc1	2	0	20	4	33*	6	-18
CN(C(=S)Nc1ccc(SC(F)F)cc1)c1ccc(O)cc1	-7	0	26	-6	30*	6	-29
CC(=O)Nc1ccc(/C=N/NC(=S)NC(C)C)cc1	-14	-1	10	-14	36*	2	3
CCCCOCCCNC(=O)C[C@H]1C[C@@]2(C(=O)OC)C(=C[C@H](C3CCCC3)O[C@@H]2C)N(CCc2ccc(OC)c(OC)c2)C1=O	.	.	.	11	12	.	.
CN(CCO)c1cccc2c1S(=O)(=O)N(Cc1cn(Cc3ccc(F)cc3)nn1)Cc1ccccc1O2	.	.	.	0	-9	.	.
CCOC(=O)c1c(S(=O)(=O)NCC(=O)NCc2ccc(C)cc2)c(C)n(C)c1C	-6	0	-14	3	42*	12	-12
Cc1nn(CC(=O)Nc2ccc3nc4n(c(=O)c3c2)CCCC4)c(C)c1[N+](=O)[O-]	-1	0	-3	-5	11	9	.
CN(C)C(=O)c1ccc(NC(=O)c2cccnc2)cc1	1	i	16	1	-3	-4	.
C[C@H](CO)N1C[C@H](C)[C@@H](CN(C)C(=O)C2CC2)OCc2cn(nn2)CCCC1=O	.	.	.	-2	-8	.	.
CCCCNC(=O)c1cccc(S(=O)(=O)N2CC3(C)CC2CC(C)(C)C3)c1 (centres undefined)	28	-1	.	9	31*	-2	14
O=C(OC12CCCN(C1)/C(=C/c1ccncc1)C2)c1ccccc1 (centres undefined)	.	.	.	2	2	.	.
CCOC(=O)C1=C(CNCCc2ccc(Cl)cc2)NC(=O)NC1c1cccc([N+](=O)[O-])c1 (centres undefined)	-4	-1	6	11	16	-1	.
O=C1/C(=N\S(=O)(=O)c2cccs2)C([n+]2ccccc2)=C([O-])c2ccccc21	-2	-4	23	-35	49*	-2	89*
Cc1cc(C)c2sc(N(CCCN(C)C)C(=O)c3ccc(Br)s3)nc2c1	2	i	15	10	31*	-6	4
CC1=C(C(=O)N2CCOCC2)CC(CC(=O)NCCCCc2ccccc2)C(=O)N1Cc1ccc(C(C)(C)C)cc1 (centres undefined)	22	0	.	0	32*	14	1
FC(F)(F)c1ccc(CNCCc2ccc3c(c2)OCO3)cc1	2	-1	27	2	30*	0	-14
CC(=O)C1=C(C)OC2(O)c3ccccc3C(=O)C12O (centres undefined)	4	-1	21	-2	71*	5	-8
O=C(CCCN1C(=O)C(c2ccccc2)Oc2cccnc21)Nc1ccccc1Cl (centres undefined)	26	i	82	0	14	5	.
COc1cc(CNc2ncnc3c2ncn3[C@H]2CN(Cc3cccc(C(F)(F)F)c3)C[C@@H](COC(C)=O)O2)cc(OC)c1OC	21	i	.	-3	5	.	.
O=C(NC(c1ccc(F)cc1)c1ccc2ccccc2n1)C1CCN(CCOc2ccc(F)cc2)CC1 (centres undefined)	9	0	.	-7	32*	.	-10
